Where “and” joins values, the source holds several entries; their conditions need not be identical. Equal entries are not always repeated. ± gives the standard deviation of the averaged measurements.
Columns and labels:
DLD1 [1] = test: cell viability (CellTiter-Glo) relative to plate median (fraction of plate median); higher = more viable cells; conditions: 5 µM; treatment time 24 h; reporter: 7TFP
Outline: (§1)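 Library compounds, at a final 5 µM, stayed on reporter cells for 24 h. The cells were colorectal cancer lines stably transduced with lentiviral TCF/Wnt firefly luciferase reporters, seeded in 384-well plates 24 h before dosing. Firefly luciferase or CellTiterGlo luminescence from parallel plates was normalised to the plate median in webcellHTS2 (additive, no log transformation), and two independent replicates were averaged.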

HCT116 = test: as above; conditions: 5 µM; treatment time 24 h; reporter: TCF4/Wnt
Outline: as §1

SW480 [2] = test: as above; conditions: 5 µM; treatment time 24 h; reporter: 7TFP
Outline: as §1

DLD1 [3] = test: TCF/Wnt firefly luciferase reporter signal relative to plate median (fraction of plate median); higher = higher Wnt reporter signal; conditions: 5 µM; treatment time 24 h; reporter: 7TFP
Outline: as §1

SW480 [4] = test: as above; conditions: 5 µM; treatment time 24 h; reporter: 7TFP
Outline: as §1

SMILES	cell viability (DLD1 [1])	cell viability (HCT116)	cell viability (SW480 [2])	TCF/Wnt firefly luciferase reporter signal (DLD1 [3])	TCF/Wnt firefly luciferase reporter signal (SW480 [4])
COC1=C[C@]23CCCN2CCc2cc4c(cc2[C@@H]3[C@@H]1O)OCO4	0.98 ± 0.14	1.01 ± 0.035	1.01 ± 0.021	0.997 ± 0.32	0.953 ± 0.067
C=C[C@H]1CN2CC[C@H]1C[C@@H]2[C@@H](O)c1ccnc2ccccc12	1.02 ± 0.055	0.963 ± 0.021	0.984 ± 0.023	1.03 ± 0.028	0.926 ± 0.014
NCCc1cc(O)c(O)cc1O	1.04 ± 0.065	1.03 ± 0.028	0.983 ± 0.025	1.13 ± 0.16	1.24 ± 0.021
C[C@]12CC[C@H](O)C[C@@H]1CC[C@@H]1[C@@H]2CC[C@]2(C)C(=O)CC[C@@H]12	0.956 ± 0.038	0.9945 ± 0.0078	1.01 ± 0.11	1.075 ± 0.0071	1.01 ± 0.033
N#C[C@H](O[C@@H]1O[C@H](CO[C@@H]2O[C@H](CO)[C@@H](O)[C@H](O)[C@H]2O)[C@@H](O)[C@H](O)[C@H]1O)c1ccccc1	1.01 ± 0.09	1.04 ± 0.089	1.01 ± 0.042	0.757 ± 0.0042	0.916 ± 0.071
COc1ccc(C(=O)O[C@H]2CC[C@@]3(C)[C@@H]4CC[C@H]5[C@]6(O)C[C@H](O)[C@@]7(O)[C@@H](CN8C[C@@H](C)CC[C@H]8[C@@]7(C)O)[C@]6(O)C[C@@]53O[C@]24O)cc1OC	0.98 ± 0.043	0.942 ± 0.083	1.02 ± 0.099	1.03 ± 0.14	1.05 ± 0.087
CC1(C)C(=O)[C@@H]2O[C@@H]2[C@@]2(C)C1C[C@@H](O)[C@]1(C)C2CC[C@@]2(C)[C@H](c3ccoc3)OC(=O)C3OC321 (stereo partly drawn) [1,2alpha-EPOXYDEACETOXYDIHYDROGEDUNIN]	1.01 ± 0.032	1.12 ± 0.099	1.01 ± 0.056	0.962 ± 0.013	0.957 ± 0.22
CC1C=CC=CCCC=CC=CC=CC=CC(OC2OC(C)C(O)C(N)C2O)CC2OC(O)(CC(O)C(O)CCC(O)CC(O)CC(O)CC(=O)OC(C)C(C)C1O)CC(O)C2C(=O)O (stereo not given)	0.932 ± 0.04	0.906 ± 0.023	0.973 ± 0.031	0.874 ± 0.0014	0.762 ± 0.0092
O=C1CCC[C@@H]2[C@H]3C[C@@H](CN12)[C@@H]1CCCCN1C3.[O-][Cl+3]([O-])([O-])O	1.01 ± 0.024	0.956 ± 0.053	0.976 ± 0.021	0.922 ± 0.022	0.97 ± 0.018
C=CCc1ccc2c(c1)OCO2	0.985 ± 0.021	0.898 ± 0.13	1.06 ± 0.078	0.914 ± 0.16	0.952 ± 0.11
CC[C@H]1CN2CCc3cc(OC)c(OC)cc3[C@@H]2C[C@@H]1C[C@H]1NCCc2cc(OC)c(OC)cc21	0.984 ± 0.094	0.815 ± 0.3	0.902 ± 0.059	0.615 ± 0.1	0.608 ± 0.064
C[C@@H]1C[C@@H]([C@H](O)CC2CC(=O)NC(=O)C2)C(=O)[C@@H](C)C1	0.892 ± 0.059	0.5955 ± 0.0035	0.967 ± 0.076	0.387 ± 0.088	0.665 ± 0.15
O=C([O-])c1ccccc1-c1c2cc(Br)c(=O)cc-2oc2[c]([Hg+])c([O-])c(Br)cc12.[Na+].[Na+].[OH-]	0.955 ± 0.0071	0.961 ± 0.13	0.945 ± 0.0099	1 ± 0.15	0.934 ± 0.052
C[C@]12CCC(=O)C=C1CCc1ccc(O)cc12	1.03 ± 0.042	1.05 ± 0.05	1.05 ± 0.014	1.07 ± 0.14	1.03 ± 0.028
CC(C)=CCOc1c2occc2cc2ccc(=O)oc12	1.03 ± 0.086	0.997 ± 0.1	1.01 ± 0.014	1.12 ± 0.05	0.998 ± 0.16
N.N.[Cl][Pt][Cl]	1.1 ± 0.11	1.07 ± 0.014	1.02 ± 0.014	0.939 ± 0.016	0.954 ± 0.08
O=c1[nH]c2ccccc2n1C1CCN(CCCC(c2ccc(F)cc2)c2ccc(F)cc2)CC1	0.95 ± 0.013	0.922 ± 0.065	1.01 ± 0.019	1.02 ± 0.014	0.88 ± 0.12
CC(=O)[O][Hg][c]1ccccc1	0.0442 ± 0.012	0.0479 ± 0.031	0.0258 ± 0.0048	0.0227 ± 0.0033	0.0222 ± 0.0026
O=C1C=CC(=O)c2c(O)cccc21	0.921 ± 0.035	0.972 ± 0.033	0.961 ± 0.016	1.03	1.08 ± 0.064
COc1ccc(C(=O)O)cc1OC	0.902 ± 0.18	1.04 ± 0.098	0.984 ± 0.023	0.949 ± 0.087	0.9985 ± 0.0021
O=c1ccc2cc(O[C@@H]3O[C@H](CO)[C@@H](O)[C@H](O)[C@H]3O)c(O)cc2o1	1.04	0.922 and 0.995	0.965 and 0.998	1.23 and 1.08	1.09 and 1.19
CC(=O)O[C@H]1CC[C@@]2(C)C(=CC[C@@H]3[C@@H]2CC[C@]2(C)C(=O)CC[C@@H]32)C1	1.02 ± 0.075	1.03 ± 0.083	0.983 ± 0.025	0.944 ± 0.028	1.08 ± 0.092
CC(=O)O[C@@H]1C[C@@]2(C)[C@H](c3ccoc3)C[C@H]3O[C@]32[C@]2(C)C(=O)C(O)=C3C(C)(C)C(=O)C=C[C@]3(C)[C@@H]12	0.901 ± 0.044	0.824 ± 0.14	1.09 ± 0.12	0.888 ± 0.03	0.831 ± 0.19
CN1C[C@H](C(=O)N[C@]2(C)O[C@@]3(O)[C@@H]4CCCN4C(=O)[C@H](Cc4ccccc4)N3C2=O)C=C2c3cccc4[nH]cc(c34)C[C@H]21	0.967 ± 0.09	1.11 ± 0.078	1.03 ± 0.042	1.23 ± 0.25	1.16 ± 0.078
C[C@]12CC[C@H]3[C@@H](CCC4=CC(=O)CC[C@@]43C)[C@@H]1CC[C@@H]2O	1.03 ± 0.021	1.15 ± 0.17	1.045 ± 0.0071	0.967 ± 0.061	1.04 ± 0.092
CC[C@H]1CN2CC[C@H]1C[C@@H]2[C@@H](O)c1ccnc2ccc(OC)cc12	0.997 ± 0.0042	1.07 ± 0.05	1.06 ± 0.064	1.08 ± 0.24	1.06 ± 0.071
